Results on seven molecules are retold here after PubChem BioAssay (Tox21).

Assay [1] in a line: Nuclear factor erythroid 2-related factor 2/antioxidant responsive element (Nrf2/ARE) small molecule agonists: qHTS cell viability counter screen in human keratinocytes (AID 1919968; active = well fitted curve in the direction sought with a large enough effect in the repeat runs; an effect the other way counts as inactive or inconclusive; also: nearly all actives have a fitted effect of over 55% in size). In a few lines:
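Stably transfected HaCaT (KeratinoSens), 1,500/well. Test agents in DMSO were applied for 23 h, 37 C/5% CO2. CellTiter-Fluor was incubated 1 h before the fluorescence read.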
(qHTS replaces the single test concentration by a dilution series.)

A short description of assay [2]: Nuclear factor erythroid 2-related factor 2/antioxidant responsive element (Nrf2/ARE) small molecule agonists: luciferase reporter gene qHTS assay in human keratinocytes (AID 1919969). Also: nearly all actives have a fitted effect of over 35% in size. Background: A reporter such as luciferase makes a cellular process visible.
Assay [3] addresses Gonadotropin-releasing hormone receptor (Homo sapiens) (UniProt P30968). Kind of assay: Human gonadotropin-releasing hormone receptor (GnRHR) small molecule agonists, calcium flux assay in GnRHR-HEK293 cells (AID 1920063). Also: nearly all actives have a fitted effect of over 35% in size. In a few lines:
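Stable human GnRHR HEK293 line. 18 h plating, then calcium dye for 1 h at 37 C. Agonist-mode compound addition from DMSO stocks; fluorescence monitored 3 min.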

Assay [4] concerns the target KiSS-1 receptor (Homo sapiens) (UniProt Q969F8). Kind of assay: Human kisspeptin (KISS1R) small molecule agonists, calcium flux assay in KISS1R-HEK293 cells (AID 1920064; active = well fitted curve in the direction sought with a large enough effect in the repeat runs; an effect the other way counts as inactive or inconclusive). In a few lines: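 After overnight (18 h) culture at 37 C/5% CO2, human KISS1R-HEK293 cells received calcium dye for 1 h, then test compound; emission at 540 nm (excitation 480 nm) was tracked for 3 min.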

Assay [5] can be described thus: G protein-coupled receptor (GPCR) small molecule agonists, calcium flux assay: HEK293 wild type cell line counter screen (AID 1920065). In a few lines: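 Following 18 h incubation at 37 C/5% CO2, plates got calcium dye for 1 h; compounds, ATP or DMSO were then pinned in and fluorescence followed kinetically (480/540 nm).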
(Calcium flux is commonly read through the fluorescence of an indicator in the cells.)

Assay [6] can be described thus: p53 small molecule agonists, cell-based qHTS assay with human liver microsomes (AID 1963577).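 Also: p53 response element beta-lactamase reporter cells with liver microsomes plus NADPH.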 The gist of the method: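 With metabolic activation: human liver microsomes (0.5 mg/mL final) plus NADPH (0.5 mg/mL final) added alongside compounds to p53RE-bla cells; 16 h 37 C exposure; beta-lactamase read by LiveBLAzer fluorescence.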
Assay [7] can be described thus: p53 small molecule agonists, cell-based qHTS assay with rat liver microsomes (AID 1963578). The gist of the method: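 Metabolic activation by rat liver microsomes and NADPH, each 0.5 mg/mL final, added right after compounds to p53RE-bla reporter cells (4,000/well, plated 5 h earlier). 16 h at 37 C, then LiveBLAzer substrate for 2 h at room temperature in the dark; fluorescence read-out.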

Assay [8] is described as follows: p53 small molecule agonists, cell-based qHTS assay with human liver microsomes: qHTS cell viability counter screen (AID 1963579). Also: nearly all actives have a fitted effect of over 45% in size. Also: potency is read from the fitted curve at half-maximal effect. The gist of the method:
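Metabolic activation used human liver microsomes and NADPH, both 0.5 mg/mL final, over 16 hours at 37 C on p53RE-bla cells (4,000/well). Cytotoxicity measured by CellTiter-Glo luminescence, 30 min at room temperature.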

The nature of assay [9]: p53 small molecule agonists, cell-based qHTS assay: qHTS cell viability counter screen (AID 1963581). Also: nearly all actives have a fitted effect of over 45% in size. Also: potency is read from the fitted curve at half-maximal effect. In a few lines: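 qHTS counter screen: 16 h compound exposure at 37 C of p53RE-bla HCT-116 cells (4,000 per well, seeded 5 h prior), cell viability by ATP luminescence.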
Assay [10] can be described thus: p53 small molecule agonists, cell-based qHTS assay (AID 1963582; active = well fitted activation curve with a large enough effect in the signal ratio in the repeat runs, not every such curve was filed as active; the % refers to the signal ratio). In a few lines:
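Measured: fluorescence from cleaved LiveBLAzer substrate. System: p53RE-bla cells, 16 h compound treatment at 37 C, 2 h substrate step at room temperature.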

In assay [11] the target is 5-hydroxytryptamine receptor 2A (Homo sapiens) (UniProt P28223). Kind of assay: 5-hydroxytryptamine receptor 2A (HTR2A) small molecule agonists, cell-based qHTS assay (AID 1963587). Also: nearly all actives have a fitted effect of over 30% in size. The gist of the method: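 Kinetic calcium-flux fluorescence (2 min, 1 sec intervals) after compound addition in agonist mode. HTR2A-CHO cells were cultured 18 h, then dye-loaded 1 h at 37 C.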

In assay [12] the target is Muscarinic acetylcholine receptor M1 (Homo sapiens) (UniProt P11229). Briefly: Cholinergic receptor muscarinic 1 (CHRM1) small molecule antagonists, cell-based qHTS assay (AID 1963588). Also: nearly all actives have a fitted effect of over 40% in size. In a few lines:
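Compounds were tested at 15 concentrations in three independent runs. Dye-loaded CHRM1-CHO cells were exposed 5 min at room temperature before stimulation by acetylcholine added at 50nM. Intracellular calcium was read kinetically on FDSS for 3 min.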

Assay [13] has the same target. Briefly: Cholinergic receptor muscarinic 1 (CHRM1) small molecule agonists, cell-based qHTS assay (AID 1963589). Also: nearly all actives have a fitted effect of over 35% in size. The gist of the method:
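Kinetic fluorescence (1 s intervals) of calcium-sensitive dye in human M1 CHO cells after compound addition; cells pre-incubated 18 h at 37 C/5% CO2 and dye-loaded 1 h.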

Assay [14] deals with Beta-2 adrenergic receptor (Homo sapiens) (UniProt P07550). Kind of assay: Adrenergic beta2 receptor (ADRB2) small molecule antagonists, cell-based qHTS assay (AID 1963592). Also: series mostly up to about 92 µM; nearly all actives have a fitted effect of over 50% in size. The gist of the method: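 Assay format: CHO-ADRB2 cells, 18-20hr seeding at 37C/5% CO2, then compound plus 1nM isoproterenol agonist mix for 0.5hr RT. Homogeneous time-resolved fluorescence cAMP detection after 1hr, expressed as 665/615 nm ratio.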

In assay [15] the target is D(2) dopamine receptor (Homo sapiens) (UniProt P14416). Kind of assay: Dopamine D2 receptor (DRD2) small molecule agonists, cell-based qHTS assay (AID 1963594). Also: nearly all actives have a fitted effect of over 35% in size. The gist of the method: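 cAMP accumulation in DRD2-HEK293 cells measured by HTRF after 1 h detection; compounds added 10 min before NKH477 (200nM […]) forskolin-analogue stimulation, 30 min at room temperature, with Ro20-1724 present at 0.1 mM final.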

The target is the same in assay [16]. Kind of assay: Dopamine D2 receptor (DRD2) small molecule antagonists, cell-based qHTS assay (AID 1963595; active = well fitted inhibition curve with a large enough effect in the signal ratio in the repeat runs, with a control signal flat; the % refers to the signal ratio). In a few lines: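 Readout: HTRF cAMP, cAMP-d2 competing with cellular cAMP for anti-cAMP cryptate, read after 1 h. Cells: DRD2-HEK293. Conditions: 0.1 mM Ro20-1724, 12 nM quinpirole, 200 nM NKH477, 30 min RT.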
For assay [17], the target named is 5-hydroxytryptamine receptor 2A (Homo sapiens) (UniProt P28223). Kind of assay: 5-hydroxytryptamine receptor 2A (HTR2A) small molecule antagonists, cell-based qHTS assay (AID 1963586). Also: nearly all actives have a fitted effect of over 45% in size. The gist of the method:
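CHO cells stably expressing human HTR2A were plated for 18 h at 37 C, then loaded with calcium dye for 1 h. Compounds were preincubated 5 min at room temperature before DOI (4 nM solution) was added. Kinetic fluorescence was read for 3 min.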

Assay [18] in a line: cAMP Responsive Elements (CRE) small molecule agonists, cell-based qHTS assay (AID 1963590). The gist of the method:
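Test agents in DMSO were incubated 3 h at 37 C/5% CO2 with CRE-bla HEK 293T cells seeded 18 h earlier; LiveBLAzer B/G FRET substrate was added and read after 2 h at room temperature.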

Assay [19] can be described thus: cAMP Responsive Elements (CRE) small molecule antagonists, cell-based qHTS assay (AID 1963591; active = well fitted inhibition curve with a large enough effect in the signal ratio in the repeat runs, not every such curve was filed as active; the % refers to the signal ratio). In a few lines: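 Reporter line CRE-bla HEK 293T in dialyzed-FBS DMEM; cells preincubated 18 h, treated 3 h with compound plus NKH477 (0.25 uM final); LiveBLAzer FRET, 2 h RT.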

Values without a mark were called inactive. Records with an inconclusive call do not appear. Calls of active or inactive are those of the source. Unless noted, calls follow the shape of the full dose curve.
% is scaled to controls: 0 for no effect and ±100 for the full control effect.

Chain of D(2) dopamine receptor (Homo sapiens) (P14416 whole entry, looked up): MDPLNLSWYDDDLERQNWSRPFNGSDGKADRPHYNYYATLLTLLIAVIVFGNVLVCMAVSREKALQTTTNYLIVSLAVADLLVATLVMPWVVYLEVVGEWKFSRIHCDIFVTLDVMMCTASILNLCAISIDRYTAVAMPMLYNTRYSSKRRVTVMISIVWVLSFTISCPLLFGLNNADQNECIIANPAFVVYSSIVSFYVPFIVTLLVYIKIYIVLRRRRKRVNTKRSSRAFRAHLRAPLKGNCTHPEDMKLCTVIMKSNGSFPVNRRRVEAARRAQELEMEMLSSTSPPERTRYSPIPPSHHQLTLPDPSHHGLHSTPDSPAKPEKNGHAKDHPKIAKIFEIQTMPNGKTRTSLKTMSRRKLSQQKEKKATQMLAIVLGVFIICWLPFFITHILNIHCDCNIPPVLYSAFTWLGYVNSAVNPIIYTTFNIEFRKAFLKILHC
Chain of Beta-2 adrenergic receptor (Homo sapiens) (P07550 whole entry, looked up): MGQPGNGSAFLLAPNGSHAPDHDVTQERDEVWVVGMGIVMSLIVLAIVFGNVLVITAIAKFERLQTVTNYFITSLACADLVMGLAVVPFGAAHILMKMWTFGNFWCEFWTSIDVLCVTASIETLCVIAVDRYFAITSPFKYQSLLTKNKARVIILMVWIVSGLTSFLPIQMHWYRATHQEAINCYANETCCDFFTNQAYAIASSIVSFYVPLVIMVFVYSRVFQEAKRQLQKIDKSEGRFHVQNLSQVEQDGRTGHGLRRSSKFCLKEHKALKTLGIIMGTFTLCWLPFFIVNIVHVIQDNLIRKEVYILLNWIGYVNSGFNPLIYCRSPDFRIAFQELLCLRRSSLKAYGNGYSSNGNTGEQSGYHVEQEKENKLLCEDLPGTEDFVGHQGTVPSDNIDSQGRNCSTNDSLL
Chain of Muscarinic acetylcholine receptor M1 (Homo sapiens) (P11229 whole entry, looked up): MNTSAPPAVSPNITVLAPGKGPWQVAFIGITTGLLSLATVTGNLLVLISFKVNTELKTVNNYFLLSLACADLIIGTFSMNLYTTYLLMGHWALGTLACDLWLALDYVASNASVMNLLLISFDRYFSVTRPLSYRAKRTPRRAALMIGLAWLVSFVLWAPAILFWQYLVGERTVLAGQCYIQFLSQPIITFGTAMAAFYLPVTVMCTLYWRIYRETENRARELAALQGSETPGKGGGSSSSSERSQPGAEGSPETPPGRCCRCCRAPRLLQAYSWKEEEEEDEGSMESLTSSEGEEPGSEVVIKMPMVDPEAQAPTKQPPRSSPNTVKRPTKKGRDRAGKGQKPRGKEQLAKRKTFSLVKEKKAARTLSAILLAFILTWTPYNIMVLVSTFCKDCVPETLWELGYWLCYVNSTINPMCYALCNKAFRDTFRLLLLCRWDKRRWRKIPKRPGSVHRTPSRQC
Chain of KiSS-1 receptor (Homo sapiens) (Q969F8 whole entry, looked up): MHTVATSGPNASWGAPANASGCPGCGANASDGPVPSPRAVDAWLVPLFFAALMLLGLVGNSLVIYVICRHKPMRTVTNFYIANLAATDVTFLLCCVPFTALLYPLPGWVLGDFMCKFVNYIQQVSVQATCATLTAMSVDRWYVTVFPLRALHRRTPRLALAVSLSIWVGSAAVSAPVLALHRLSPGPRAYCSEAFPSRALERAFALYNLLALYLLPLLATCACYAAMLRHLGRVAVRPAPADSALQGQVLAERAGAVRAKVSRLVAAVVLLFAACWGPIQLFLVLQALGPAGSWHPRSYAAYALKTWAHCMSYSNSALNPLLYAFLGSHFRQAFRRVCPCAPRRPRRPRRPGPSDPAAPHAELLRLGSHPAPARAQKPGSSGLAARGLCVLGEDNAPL
Chain of 5-hydroxytryptamine receptor 2A (Homo sapiens) (P28223 whole entry, looked up): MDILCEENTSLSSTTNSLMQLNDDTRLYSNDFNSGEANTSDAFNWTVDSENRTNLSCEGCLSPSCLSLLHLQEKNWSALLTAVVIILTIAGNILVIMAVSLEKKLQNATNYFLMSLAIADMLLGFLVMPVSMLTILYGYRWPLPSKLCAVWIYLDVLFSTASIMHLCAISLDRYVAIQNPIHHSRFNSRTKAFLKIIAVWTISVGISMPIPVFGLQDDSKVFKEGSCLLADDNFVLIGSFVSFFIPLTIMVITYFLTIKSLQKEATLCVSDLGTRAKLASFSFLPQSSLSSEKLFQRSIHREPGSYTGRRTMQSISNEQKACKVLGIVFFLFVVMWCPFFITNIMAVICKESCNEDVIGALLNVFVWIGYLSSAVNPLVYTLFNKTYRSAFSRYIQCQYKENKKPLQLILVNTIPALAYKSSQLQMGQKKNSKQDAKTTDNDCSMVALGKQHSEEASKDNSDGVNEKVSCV
Chain of Gonadotropin-releasing hormone receptor (Homo sapiens) (P30968 whole entry, looked up): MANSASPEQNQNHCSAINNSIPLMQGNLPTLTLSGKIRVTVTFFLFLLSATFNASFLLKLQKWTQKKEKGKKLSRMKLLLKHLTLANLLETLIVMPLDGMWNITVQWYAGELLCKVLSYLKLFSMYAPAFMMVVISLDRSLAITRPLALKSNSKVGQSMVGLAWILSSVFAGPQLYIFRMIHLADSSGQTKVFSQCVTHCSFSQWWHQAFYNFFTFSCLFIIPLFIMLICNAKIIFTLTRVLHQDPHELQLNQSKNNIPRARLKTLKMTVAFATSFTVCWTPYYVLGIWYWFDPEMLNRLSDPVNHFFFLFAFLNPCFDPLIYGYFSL

Take `O=C(O)c1cccc(-c2noc(-c3ccccc3F)n2)c1`: the Potency entry in assay [1], in [2], in assay [3], in assay [6], in assay [7] and in assay [10] was “inactive” in each case. The Potency entry in assay [11], in [12], in [13], in assay [14], in assay [15] and in assay [16] was “inactive” in each case. The outcome in [4] and in assay [5] was inactive. Moreover, the Potency in assay [8] and in [9] was 15.8 µM (active) throughout.
In the case of `O=C1OC(=O)C2CCCCC12` (configuration not stated), the Potency entry in [1], in assay [2], in assay [3], in assay [6], in assay [7] and in assay [8] was “inactive” in each case. Moreover, the Potency result in assay [9], in assay [17], in assay [11], in assay [12], in assay [13] and in assay [18] was “inactive” throughout. For the same molecule, the Potency entry in assay [19], in [14], in assay [15] and in assay [16] was “inactive” in each case. Moreover, the outcome in [4] and in assay [5] was inactive.
Take `CC1=CC(O)CC(C)(C)C1` (configuration not stated): the Potency entry in assay [1], in assay [2], in [3], in assay [6], in [7] and in [8] was “inactive” in each case. For the same molecule, the Potency entry in assay [9], in assay [17], in [11], in assay [12], in assay [13] and in [18] was “inactive” in each case. For the same molecule, the Potency entry in [19], in assay [14], in assay [15] and in assay [16] was “inactive” each time. Besides, the result in assay [4] and in assay [5] was inactive.
Regarding `O=C(O)P(=O)(O)O`, the Potency entry in assay [1], in [2], in assay [3], in assay [6], in assay [7] and in [8] was “inactive” each time. For the same molecule, the Potency entry in assay [9], in [10], in assay [18], in [19], in assay [14] and in assay [15] was “inactive” in each case. The Potency entry in assay [16] was “inactive”. The result in assay [4] and in [5] was inactive.
For `NCCCCCC(=O)O`, the Potency result in [1], in assay [2], in assay [3], in assay [6], in assay [7] and in assay [8] was “inactive” in each case. The Potency result in assay [9], in assay [10], in assay [18], in assay [19], in assay [14] and in assay [15] was “inactive” in each case. In assay [16], the Potency entry is “inactive”. Also, the outcome in assay [4] and in [5] was inactive.
For `CCCC(C)C=O` (configuration not stated), the Potency result in assay [1], in [2], in [3], in assay [6], in [7] and in assay [8] was “inactive” in each case. In addition, the Potency entry in [9], in assay [10], in [11], in assay [12], in [13] and in assay [18] was “inactive” each time. The Potency result in [14], in assay [15] and in assay [16] was “inactive” each time. Moreover, the outcome in [4] and in assay [5] was inactive.
For the molecule `O=S(O)(O)=S`, the values for the activity change, negative = cytotoxicity in assay [1], in assay [8] and in assay [9] were -0.897% [at 8.39 µM], -5.1% [at 5.99 µM] and -0.464% [at 5.99 µM], respectively. In addition, the activity, positive = activation in assay [2] is -3.55% [at 8.39 µM]. Also, the activity change in assay [3] is 4.24% [at 5.22 µM, stronger effect = higher value]. Further, the activation in [4] is -0.115% [at 6.97 µM]; in [5], 0.868% [at 5.23 µM]; in assay [6], 0.289% [at 5.99 µM]; in assay [7], -2.47% [at 5.99 µM]; in assay [11] it was 7.09% [at 7.02 µM]; in assay [13] it was -0.0505% [at 6.97 µM]. For the same molecule, the activation in assay [18] was -0.269% [at 8.39 µM]; in [15], -2.24% [at 8.39 µM]. Further, the figures for the activity, negative = inhibition in assay [17] and in assay [12] were 5.27% [at 5.62 µM] and 0.0869% [at 5.58 µM], respectively. The figures for the activity change, negative = inhibition in [19], in assay [14] and in assay [16] were -0.372% [at 8.39 µM], 6.54% [at 8.39 µM] and -2.62% [at 8.38 µM], respectively.
